Among the data in PubChem BioAssay (EPA / NIEHS) are outcome and AC50 values, retold here.

For orientation: AC50 means the concentration at which the activity in the assay is half-maximal.

Some compounds were tested as several samples or in several runs, with calls that do not always agree. Activity calls are given as the source filed them. Rule for the calls: active = hit-call score of the fitted dose curve at least 0.9, where 1 is the maximum; inactive = score below 0.9.

A short description of this test: CEETOX_H295R_OHPREG: CeeTox H295R High-throughput Steroidogenesis Assay for OH-Pregnenolone (OHPREG) (AID 2283434). The settings on record: actives raise or lower the signal. The protocol: CEETOX_H295R is a cell-based, multiplexed-readout assay that uses H295R, a human adrenal gland cell line, with measurements taken at 48 hours after chemical dosing in a 96-well plate.CEETOX_H295R_OHPREG is one of 23 assay component(s) measured or calculated from the CEETOX_H295R assay. It is designed to make measurements of hormone induction, a form of inducible reporter, as detected with […] by HPLC-MS-MS technology.Data from the assay component CEETOX_H295R_OHPREG was analyzed into 1 assay endpoint. This assay endpoint, CEETOX_H295R_OHPREG, was analyzed with bidirectional fitting relative to DMSO as the negative control and baseline of activity. Using a type of inducible reporter, gain or loss-of-signal activity using HPLC-MS-MS was used to understand synthesis of 17alpha-hydroxypregnenolone in H295R cell line at 48hr of chemical exposure. To generalize the intended target to other relatable targets, this assay endpoint is annotated to the steroid hormone intended target family, where the subfamily is progestagens.
Cell culture and media preparation procedures were conducted in accordance with OECD Test No. 456 guidelines, with minor modifications. H295R cells (ATCC CRL-2128) were expanded for 5 passages and frozen in batches in liquid nitrogen. Prior to the steroidogenesis assay, H295R cells were thawed and passed at least 4 times. The maximum passage was 10. Cells were maintained in a 1:1 mixture of DMEM/F12 supplemented with 5ml/L ITS+ Premix (BD Bioscience) and 12.5 ml/L Nu-Serum (BD Bioscience). After seeding cells into 96-well plates at 50-60% confluency, cells were allowed to adhere overnight. Prior to chemical testing, culture medium was replaced with 175 uL medium containing 10 uM forskolin to stimulate steroidogenesis for 48 hours. Following prestimulation, forskolin medium was replaced with medium containing test chemical solubilized in DMSO (ensuring a final concentration of 0.1% DMSO). Test chemicals were incubated for 48 hours, then the medium was removed and split into 2 vials containing approximately 75uL each, and stored at -80 C prior to hormone analysis. For steroid quantification, media samples were shipped to OpAns, LLC (Durham, NC) on dry ice, and samples were thawed to room temperature prior to liquid-liquid extraction. Steroid hormones were extracted from media samples using methyl tertbutyl ether (MTBE). An extra derivatization with dansyl chloride was included for estrogen (estrone and estradiol) detection only. Steroid hormones were separated by HPLC, eluted using a reverse phase C18 gradient with electrospray positive ionization, followed by quantification by tandem mass spectrometry (MS/MS). Data were acquired on a MassHunter Workstation Acquisition version B03.01 (Agilent Technologies, Inc.) and processed using MassHunter Quantitative Analysis for QQQ. Accuracy was determined for each hormone analyte from 3 standards to determine upper and lower limits of quantification (ULOQ and LLOQ, respectively) using a 7-point standard curve. Precision and accuracy of the extraction and quantification methods were calculated as the percent relative standard deviation (%RSD) of the spiked standards and percent spiked standard recovered, respectively. The goal was to achieve 100% accuracy (i.e., recover all spiked-in standard at quantification with minimal loss during run time) and good precision (i.e., have %RSD <15% to ensure reproducibility). Test medium was removed following chemical exposure, and cell viability was evaluated in the same wells by MTT. MTT procedures were as follows: after removal of test medium, 500 uL of 0.5 mg/ml of 3-[4,5-dimethylthiazol-2-y]2,5-diphenyltetrazoliumbromide solution was added to the cells. Following a 4-hour incubation at 37 C and 5% CO2 to allow formazan-crystal formation, the MTT solution was removed and blue formazan salt crystals were solubilized using 500uL anhydrous isopropanol with shaking for 20 minutes. […]
In the case of `CC(C)N(C(=O)COc1nnc(C(F)(F)F)s1)c1ccc(F)cc1`, the molecule was classed as inactive.
The same measure, in the same setting: the value for `COP(=S)(OC)Oc1ccc([N+](=O)[O-])cc1` was “inactive”; that for `C[C@H]1[C@H](c2ccc(Cl)cc2)SC(=O)N1C(=O)NC1CCCCC1` was “inactive”; that for `CCCN(CCC)c1c([N+](=O)[O-])cc(C(F)(F)F)cc1[N+](=O)[O-]` was “inactive”.
Same read-out and setting: to `Oc1cc(Cl)ccc1Oc1ccc(Cl)cc1Cl` belongs “inactive”.
On to `ClC1C(Cl)C(Cl)C(Cl)C(Cl)C1Cl` (stereo unspecified), for which the AC50 is 50 µM (active).
Regarding `CNC(=O)Oc1ccccc1OC(C)C`, the call was inactive.
Still for that read-out and setting: to `O=C(NC(=O)c1c(F)cccc1F)Nc1ccc(OC(F)(F)C(F)OC(F)(F)F)c(Cl)c1` (stereo unspecified) belongs “inactive”.
Take `CCC(C)(C)C(=O)OC1=C(c2ccc(Cl)cc2Cl)C(=O)OC12CCCCC2`: the outcome was inactive.
On to `CC(C)OC(=O)Nc1cccc(Cl)c1`, for which the outcome was inactive.
Consider `O=C(O)COc1ccc(Cl)cc1Cl`, for which the molecule was classed as inactive.
Still for that read-out and setting: the value for `O=[N+]([O-])c1c(Cl)c(Cl)c(Cl)c(Cl)c1Cl` was “inactive”; that for `Oc1ccc(Cl)cc1Cc1ccccc1` was “inactive”.
Still for that read-out and setting: to `CNC(=O)Oc1cccc(N=CN(C)C)c1` belongs “inactive”.
In the case of `O=C1c2ccccc2C(=O)N1SC(Cl)(Cl)Cl`, the outcome was inactive.
Same read-out and setting: the value for `Clc1ccccc1-c1nnc(-c2ccccc2Cl)nn1` was “inactive”.
Regarding `CCCN(CCOc1c(Cl)cc(Cl)cc1Cl)C(=O)n1ccnc1`, the AC50 is 0.159 µM (active).
Regarding `CNC(=O)/C=C(\C)OP(=O)(OC)OC`, the molecule was called inactive.
As for `CC1(C)C(C=C(Cl)Cl)C1C(=O)OC(C#N)c1ccc(F)c(Oc2ccccc2)c1` (stereo unspecified), the molecule was classed as inactive.
On the same count and under the same terms, the value for `C#CCN1C(=O)COc2cc(F)c(N3C(=O)C4=C(CCCC4)C3=O)cc21` was “inactive”.
Still for that read-out and setting: the value for `COc1nn(CSP(=S)(OC)OC)c(=O)s1` was “inactive”; that for `O=[N+]([O-])/N=C1\NCCN1Cc1ccc(Cl)nc1` was “inactive”; that for `N#Cc1c(Cl)c(Cl)c(Cl)c(C#N)c1Cl` was “inactive”.
Consider `CC(C)(C)C(O)C(Oc1ccc(Cl)cc1)n1cncn1` (stereo unspecified), for which the result was inactive.
The same measure, in the same setting: the value for `CCc1ccc(C(=O)NN(C(=O)c2cc(C)cc(C)c2)C(C)(C)C)cc1` was “inactive”; that for `CNC(=O)CSP(=S)(OC)OC` was “inactive”.
On to `CC[C@H](C)[C@H]1O[C@]2(C=C[C@@H]1C)C[C@@H]1C[C@@H](C/C=C(\C)[C@@H](O[C@H]3C[C@H](OC)[C@@H](O[C@H]4C[C@H](OC)[C@@H](O)[C@H](C)O4)[C@H](C)O3)[C@@H](C)/C=C/C=C3\CO[C@@H]4[C@H](O)C(C)=C[C@@H](C(=O)O1)[C@]34O)O2` (tested in a mixture with another compound), for which the molecule was called inactive.
`CCN(CC)C(=O)SCc1ccc(Cl)cc1`: the AC50 is 19.3 µM (active).
The same measure, in the same setting: the value for `CCC(C)Nc1c([N+](=O)[O-])cc(C(C)(C)C)cc1[N+](=O)[O-]` (stereo unspecified) was 74.5 µM (active).
In the case of `CC(C)(C)C(O)/C(=C\c1ccc(Cl)cc1Cl)n1cncn1` (stereo unspecified), the molecule was classed as inactive.
As for `COP(=S)(OC)Oc1ccc(SC)c(C)c1`, the outcome was inactive.
